Screening data deposited in PubChem by National Center for Advancing Translational Sciences (NCATS).
This is a sample that favours compounds with a hit; in the whole collection about 5.7% have one here.
HepG2 viability: qHTS for Inhibitors of TGF-b: Cytotox Counterscreen. HepG2 CAGA-GFP viability, ATP luminescence, 18 h. Potency, µM (highest dose often 46.1 µM), inactives show at the highest dose activity change, negative = cytotoxicity, usual class: cytotoxic. 410,000 tested, 0.76% active. AID 588856, 2011; further: potency means the concentration at half of the fitted maximal effect
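HepG2 CAGA-GFP cells (1000/well, DMEM with 1% FBS) received compound, then TGF-beta at 500 pg/mL final, and were incubated 18 hours at 37 degrees C. Viability was read by CellTiter-Glo luminescence. Media-only wells were set as complete cell-killing and DMSO as no toxicity.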
ATXN viability: Viability Counterscreen for Primary qHTS for Inhibitors of ATXN expression | Potency, µM (titrated, usually from 56.7 µM), hits mostly cytotoxic | 400,000 tested, 0.49% active | S2 cells (HEK-293 line with an ATXN2-luciferase reporter) viability, CellTiter-Fluor protease fluorescence, 24 h; further: potency means the concentration at half of the fitted maximal effect; nearly all actives have a fitted effect of over 40% in size
TGFb inhibitor: qHTS for Inhibitors of TGF-b; HepG2 CAGA-GFP TGF-b/SMAD3 reporter, GFP fluorescence, 18 h; TGF-beta stimulated, 500 pg/mL final; 410,000 tested, 1.2% active; Potency, µM (top dose mostly 46.1 µM), for the others: at the highest dose activity, negative = inhibition, usual class: inhibitors; further: potency means the concentration at half of the fitted maximal effect; on the % scale 0 is the no-effect control and ±100 the full control effect; nearly all actives have a fitted effect of over 65% in size
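HEPG2 CAGA-GFP cells (1000/well, DMEM with 1% FBS) were pre-incubated 2 h at 37 degrees C, given compound by pin tool, then stimulated with TGF-beta at 500 pg/mL final for 18 h before per-cell GFP fluorescence imaging.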
ATXN2 expr inh: Primary qHTS for Inhibitors of ATXN expression; HEK-293 ATXN2-luciferase reporter, luminescence, 24 h; Potency, µM (top dose mostly 57 µM), inactives show at the top dose activity change, negative = inhibition, most hits filed as inhibitors; 360,000 tested, 0.72% active; further: potency means the concentration at half of the fitted maximal effect; on the % scale 0 is the no-effect control and ±100 the full control effect; nearly all actives have a fitted effect of over 55% in size
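ATXN2-luciferase reporter cells (luciferase flanked by upstream and downstream ATXN2 gene portions) were treated 24 h at 37 °C with compounds at up to 57 uM. SteadyGlo luminescence gave expression; GF-AFC fluorescence gave viability.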
IL1B secr inh: qHTS for Inhibitors of Inflammasome Signaling: IL-1-beta AlphaLISA Primary Screen; THP-1 LPS/ATP IL-1B secretion, AlphaLISA, 16 h; hits give low values; 360,000 tested, 4.7% active; AID 743279, 2014; activity change, % at 57.5 µM; in the data active means activity change below about -50%; inconclusive means mostly about -30% to -49%; further: on the % scale 0 is the no-effect control and ±100 the full control effect
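Secreted IL-1B measured by AlphaLISA bead assay after 16 h compound exposure of THP-1 cells; compounds (final up to 57.5 uM) added 1 h before LPS (250 ng/mL) and ATP (1.25 mM) stimulation; lower signal means less secretion.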
* = called active by the depositor; i = inactive; ? = inconclusive; nt = no result shown; ! = a repeat was not active. Unless noted, the call rests on the fitted dose curve; in most records, active means well fitted curve in the direction sought with a large enough effect; inconclusive means small, poorly fitted or top-dose-only effect, or another doubt; inactive means no such curve, though single readings can be large; an effect the other way counts as inactive or inconclusive.

SMILES | HepG2 viability | ATXN viability | TGFb inhibitor | ATXN2 expr inh | IL1B secr inh
Cc1ccc2c(=O)cc(C(=O)Nc3c(C)n(C)n(-c4ccccc4)c3=O)oc2c1 | -3% | i | 0% | -2% | nt
CCCOc1ccc(F)cc1-c1cc(C(=O)Nc2ccc(OC)c(OC)c2)[nH]n1 | -24% | ? | ? | ? | -68*
O=c1c2oc3ccccc3c2n(Cc2cccc(F)c2)c(=O)n1Cc1ccco1 | 5% | i | 7% | -1% | nt
CCC(=O)N1CCCC(C(=O)c2ccc(-c3ccccc3)cc2)C1 (centres undefined) | -1% | i | -18% | 15% | -68*
O=C(NCCN1CCC(n2c(=O)[nH]c3ccccc32)CC1)c1ccc(Cl)cc1 | nt | i | nt | -34% | -11
COc1ccccc1N(Cc1ccccc1)S(=O)(=O)c1cccc(C(=O)NC2CC(C)(C)NC(C)(C)C2)c1 | 13µM* | ? | -15% | ? | ?
COC1=C(OC)C(=O)C(Sc2ccc3ccccc3c2)=CC1=O | -61% | nt | ? | ? | -104*
CCOC(=O)Cc1[nH]nc2c1C(c1ccsc1)C(C#N)=C(N)O2 (centres undefined) | -3% | i | -2% | 3% | -65*
CCC(C)c1ccc(NC(=S)NCCn2cc(Br)cn2)cc1 (centres undefined) | -19% | i | ? | -22% | -52*
NS(=O)(=O)c1ccc(NC(=O)Nc2ccc(C(F)(F)F)cc2)cc1 | -38% | i | 26% | -7% | -58*
CCN(CC)c1ccc(-c2nnc(SCC(=O)NCc3ccco3)n2CC)cc1 | -38% | nt | -23% | nt | nt
CC(=O)C1=C(C)NC(SCc2cccc([N+](=O)[O-])c2)=C(C#N)C1c1ccco1 (centres undefined) | -29% | i | -11% | 1% | -66*
OCC1CCCN(c2nc3cc4c(cc3cc2CNCc2cccc(C(F)(F)F)c2)OCO4)C1 (centres undefined) | nt | i | nt | nt | nt
COCCCC/C(=N\OCCN)c1ccc(C(F)(F)F)cc1 | -41% | ? | 2% | 16µM*! | -51*!
NS(=O)(=O)c1ccc(NC2=CC(=O)C(=O)c3ccccc32)cc1 | -55% | i | 8.9µM* | ? | -78*
CCc1ccc(CNc2ccc3c(c2)ncn3C(C)(C)C)cc1 | -22% | i | ? | 60% | -78*
COc1ccc(F)cc1-c1cc(C(=O)NCc2ccccc2)[nH]n1 | -1% | i | -15% | 4% | -67*
Cc1ccc(/C=C2/NC(=O)N(c3ccccc3)C2=O)o1 | -45% | i | -18% | 34% | 0
C=CCn1c(C)c(/C=C/c2cc[n+](C)cc2)c2ccccc21 | -19% | i | 122% | ? | -90*
CCOC(=O)c1ccccc1NC(=O)N1CCN(Cc2cc(=O)n3nc(-c4ccccc4)sc3n2)CC1 | 0% | i | 2% | 3% | nt
CC1CCN(c2oc(-c3ccc(OCc4ccccc4Cl)cc3)nc2C#N)CC1 | 9% | nt | 3% | nt | nt
COc1cc(/C=C(\C#N)c2nc3ccccc3[nH]2)cc(Br)c1OCc1ccc(F)cc1 | -28% | i | 6% | -11% | 2
CN(Cc1cnc2ccccn12)C(=O)c1cc(NC(=O)c2ccccc2)cc2ncn(C3CCCC3)c12 | nt | i | nt | nt | nt
CNC[C@H](CC1CCCCC1)NC[C@H](Cc1ccccc1)NCCC12CC3CC(CC(C3)C1)C2 | 13µM* | 16µM* | ? | -26% | -100*
CC(C)Cn1c(=O)c2sccc2n2c(CCCC(=O)Nc3ccc(Cl)cc3)nnc12 | -22% | nt | -27% | nt | nt
SMILES | HepG2 viability | ATXN viability | TGFb inhibitor | ATXN2 expr inh | IL1B secr inh
CCc1ccc(CNC(=O)COc2cc(=O)n(CC)c3ccccc23)cc1 | -25% | i | ? | -11% | nt
CC(C)C[C@@H](N)[C@H](O)C(=O)N[C@H](C(=O)N[C@H](C(=O)N[C@@H](CC(=O)O)C(=O)O)C(C)C)C(C)C | nt | nt | nt | -11% | nt
CC(C)c1ccc(NC(=O)c2ccc(=O)n(Cc3ccccc3)c2)cc1 | -17% | ? | ? | ? | nt
CCOc1ccc(C2=CC(c3cc(Br)ccc3F)n3ncnc3N2)cc1Cl (centres undefined) | -12% | nt | -6% | 12% | nt
CC1=C(C(=O)Nc2ccc(C)cc2Cl)C2(CCCCC2)OC1=O | -23% | nt | nt | nt | nt
Cc1ccc(OCCSc2nc3ccccc3n2CC(=O)N2CCOCC2)c(C)c1 | -11% | ? | 7% | 5% | nt
COc1cccc(NC(=O)COC(=O)c2c(C)nn(-c3ccccc3)c2C)c1 | -6% | i | -19% | -6% | -56*
Cn1c2ccccc2c2cc(C(=O)NNC(=O)CCl)sc21 | -28% | nt | -21% | ? | -133*
CCc1nc2ccc(C(=O)Nc3cccc(OC)c3)cn2c1N(CC)Cc1cccc(Br)c1 | -32% | ? | ? | ? | -57*
O=Cc1ccc(N2CCOCC2)cc1 | 1% | nt | 19% | nt | nt
CCCOc1ccc(CC2C(=O)Nc3ccc(Br)cc32)cc1 (centres undefined) | -95% | ? | 11µM* | -24% | nt
N#CC1=C(N)Oc2n[nH]c(-c3cccs3)c2C1c1cccs1 (centres undefined) | -12% | i | ? | -7% | -91*
C=Cc1ccc(Cn2ccn(-c3ccc(F)c(F)c3)c(=O)c2=O)cc1 | -9% | nt | -4% | nt | nt
CC(=O)Nc1ccc(Oc2sc(C(=O)c3ccccc3)c(N)c2C#N)cc1 | -3% | i | 10µM* | -2% | -60*
O=C(CC(Cl)(Cl)Cl)N1CCN(/[N+]([O-])=N/Oc2ccc([N+](=O)[O-])cc2[N+](=O)[O-])CC1 | -112% | nt | ? | nt | nt
O=C(NCc1cccnc1)/C(=C\c1ccc(-c2cccc(Cl)c2)o1)S(=O)(=O)c1ccccc1 | -97% | nt | 16µM* | 25µM* | -105*
c1ccc2c(Nc3ccc4c(c3)OCCO4)c3c(nc2c1)CCCC3 | -31% | i | ? | nt | -134*
CN1CC=C2C(C#N)=C(N)C(C#N)(C#N)C(c3cccc(Cl)c3Cl)C2C1 (centres undefined) | -30% | i | 12% | 1% | -103*
COc1ccc(CNc2cc(NCCCO)c([N+](=O)[O-])c3nonc23)cc1 | -42% | ? | -27% | ? | 35
Clc1nc(CN2CCCCC2)nc2sc3c(c12)CCCC3 | -39% | ? | 25µM* | nt | ?
